Our source for the outcome and AC50 values is PubChem BioAssay (EPA / NIEHS).

Results filed as inconclusive are left out. Activity calls are given as the source filed them. The calls were made as follows, unless noted: active = hit-call score of the fitted dose curve at least 0.9, where 1 is the maximum; inactive = score below 0.9.

In assay [1] the target is human Peroxisome Proliferator-activated Receptor delta (PPARd), PPARD (gene 5467) (UniProt Q03181). The assay can be described thus: ATG_PPARd_TRANS: Attagene TRANS-FACTORIAL HepG2 Assay for human Peroxisome Proliferator-activated Receptor delta (PPARd) (AID 2283002; active = hit-call score of the fitted dose curve at least 0.9, where 1 is the maximum). In a few lines:
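Transient HepG2 transfection (multiple GAL4-UAS RTUs, chimeric receptor-Gal4); 24 h dosing; total RNA → oligo(dT) RT → PCR → 6-FAM primer extension → HpaI cut → CE. Positive direction vs DMSO.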

Read-out in assay [2]: Intercellular Adhesion Molecule 1 (ICAM1), ICAM1 (gene 3383)
The assay can be described thus: BSK_3C_ICAM1: BioMAP Diversity Plus: 3C Assay for Intercellular Adhesion Molecule 1 (ICAM1) Biomarker Activity (AID 2283003). Conditions: primary human endothelial cells (HUVEC); actives raise or lower the signal. In a few lines:
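HUVEC primary cells stimulated under 3C conditions; ICAM1 measured by ELISA 24 h after compound dosing. Curves fitted bidirectionally against the DMSO baseline. Overt cytotoxicity checked by SRB staining of parallel cultures.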

The target of assay [3] is human Retinoic Acid Receptor beta (RARb), RARB (gene 5915) (UniProt P10826). The assay can be described thus: ATG_RARb_TRANS: Attagene TRANS-FACTORIAL HepG2 Assay for human Retinoic Acid Receptor beta (AID 2283004; active = hit-call score of the fitted dose curve at least 0.9, where 1 is the maximum). In a few lines:
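HepG2 cells transiently transfected with multiplexed GAL4-UAS reporter units expressing chimeric NR–Gal4 fusions; 24 h compound exposure. Reporter mRNA quantified by RT-PCR, 6-FAM labelling, HpaI digestion and capillary electrophoresis; gain-of-signal fitted against DMSO baseline.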

A short description of assay [4]: BSK_3C_Proliferation: Cell Proliferation Assessment in the BioMAP Diversity Plus: 3C Assay (AID 2283006).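 As to AC50: potency may reflect either rise or fall in cell number versus DMSO.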 To be noted: primary human endothelial cells (HUVEC). In a few lines: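 Subconfluent HUVEC (3C system) cultured with chemical; relative cell number read at 48 h by sulforhodamine B total-protein staining (0.1% SRB after 10% TCA fixation, 560 nm). Bidirectional fit relative to DMSO.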

Assay [5] addresses Peroxisome proliferator-activated receptor gamma (Homo sapiens) (UniProt P37231). The assay can be described thus: ATG_PPARg_TRANS: Attagene TRANS-FACTORIAL HepG2 Assay for human Peroxisome Proliferator-activated Receptor-gamma (PPARg) (AID 2283007; active = hit-call score of the fitted dose curve at least 0.9, where 1 is the maximum). In a few lines:
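HepG2 cells transiently transfected with multiplexed GAL4-UAS reporter units and exogenous chimeric NR-Gal4 proteins; reporter mRNA quantified after 24 h compound exposure by RT-PCR, fluorescent labelling, HpaI digestion and capillary electrophoresis; gain-of-signal fitted versus DMSO baseline.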

The target in assay [6] is human Retinoic Acid Receptor gamma (RARg), RARG (gene 5916) (UniProt P13631). As to the kind of experiment: ATG_RARg_TRANS: Attagene TRANS-FACTORIAL HepG2 Assay for human Retinoic Acid Receptor gamma (RARg) (AID 2283009; active = hit-call score of the fitted dose curve at least 0.9, where 1 is the maximum). In a few lines: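 HepG2 transiently transfected with GAL4-UAS reporter units and chimeric NR-Gal4 constructs; 24 h compound exposure. Reporter mRNA quantified by RT-PCR, FAM labeling, HpaI digestion and capillary electrophoresis; gain-of-signal versus DMSO.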
Sequence of human Retinoic Acid Receptor gamma (RARg), RARG (gene 5916) (P13631 whole entry, looked up, the tested form may be a part): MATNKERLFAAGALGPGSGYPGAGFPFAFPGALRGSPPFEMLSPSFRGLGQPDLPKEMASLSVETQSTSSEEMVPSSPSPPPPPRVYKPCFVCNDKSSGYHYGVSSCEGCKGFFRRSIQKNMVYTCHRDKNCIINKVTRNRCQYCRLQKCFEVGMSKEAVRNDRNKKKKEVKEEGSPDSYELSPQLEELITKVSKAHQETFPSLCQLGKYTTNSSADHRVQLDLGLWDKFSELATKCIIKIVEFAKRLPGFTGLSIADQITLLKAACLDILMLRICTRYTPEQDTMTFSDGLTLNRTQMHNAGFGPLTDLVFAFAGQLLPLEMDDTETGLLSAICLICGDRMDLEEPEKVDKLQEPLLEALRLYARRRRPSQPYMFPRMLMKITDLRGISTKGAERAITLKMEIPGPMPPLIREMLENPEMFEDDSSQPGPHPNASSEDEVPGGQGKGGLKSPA

Assay [7] has as its target Retinoic acid receptor RXR-alpha (Homo sapiens) (UniProt P19793). As to the kind of experiment: ATG_RXRa_TRANS: Attagene TRANS-FACTORIAL HepG2 Assay for human Retinoid X Receptor alpha (RXRa) (AID 2283012; active = hit-call score of the fitted dose curve at least 0.9, where 1 is the maximum). In a few lines:
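HepG2 cells transiently transfected with GAL4-UAS reporter units and chimeric RXRa-Gal4 protein, treated 24 h. Reporter mRNA measured by RT-PCR, fluorescent labelling, HpaI digestion and capillary electrophoresis. Induction fitted against DMSO.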

Read-out in assay [8]: E-selectin (Homo sapiens) (UniProt P16581)
The assay can be described thus: BSK_3C_Eselectin: BioMAP Diversity Plus: 3C Assay for Eselectin Biomarker Activity (AID 2283015).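 As to outcome: cell surface E-selectin protein quantified by ELISA 24 h after dosing.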 To be noted: primary human endothelial cells (HUVEC); actives raise or lower the signal. In a few lines: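 Primary human umbilical vein endothelial cells (3C system) were dosed with chemical and cell-surface E-selectin measured by ELISA 24 h later. Bidirectional curve fitting used DMSO as negative control and baseline.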

Read-out in assay [9]: Interleukin-1 alpha (IL1a), IL1A (gene 3552)
The assay can be described thus: BSK_BE3C_IL1a: BioMAP Diversity Plus: BE3C Assay for Interleukin-1 alpha (IL1a) Biomarker Activity (AID 2283016). To be noted: primary human bronchial epithelial cells; actives raise or lower the signal. In a few lines:
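Human primary bronchial epithelial cells, 24 h chemical exposure; IL-1a quantified by ELISA, fitted bidirectionally against DMSO. Cytotoxicity assessed in parallel by SRB total-protein staining at the time of measurement.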

Read-out in assay [10]: Monocyte Chemoattractant Protein-1 (MCP1), CCL2 (gene 6347)
As to the kind of experiment: BSK_3C_MCP1: BioMAP Diversity Plus: 3C Assay for Monocyte Chemoattractant Protein-1 (MCP1) Biomarker Activity (AID 2283017). To be noted: primary human endothelial cells (HUVEC); actives raise or lower the signal. In a few lines:
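Primary human umbilical vein endothelial cells (3C system) were exposed to test chemical for 24 h, after which MCP-1 was quantified by ELISA. Activity was fitted bidirectionally against DMSO as negative control and baseline.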

Read-out in assay [11]: Monocyte Chemoattractant Protein-1 (MCP1), CCL2 (gene 6347)
As to the kind of experiment: BSK_4H_MCP1: BioMAP Diversity Plus: 4H Assay for Monocyte Chemoattractant Protein-1 (MCP1) Biomarker Activity (AID 2283018). To be noted: primary human endothelial cells (HUVEC); actives raise or lower the signal. In a few lines: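 Human umbilical vein endothelial cells (4H system) exposed to chemicals for 24 h in 96-well format. MCP-1 measured by ELISA; bidirectional fitting against DMSO, with SRB total-protein staining in parallel cultures for cytotoxicity.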

Read-out in assay [12]: Human Leukocyte Antigen - DR isotype (HLADR), HLA-DRA (gene 3122)
The assay can be described thus: BSK_3C_HLADR: BioMAP Diversity Plus: 3C Assay for Human Leukocyte Antigen - DR isotype (HLADR) Biomarker Activity (AID 2283019). To be noted: primary human endothelial cells (HUVEC); actives raise or lower the signal. In a few lines: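 Primary human umbilical vein endothelial cells (3C system) were dosed with compound and cell-surface HLA-DR was quantified by ELISA at 24 h. Activity was fitted bidirectionally against DMSO as negative control and baseline.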

Read-out in assay [13]: Interleukin-8 (IL8), CXCL8 (gene 3576)
As to the kind of experiment: BSK_3C_IL8: BioMAP Diversity Plus: 3C Assay for Interleukin-8 (IL8) Biomarker Activity (AID 2283020). Conditions: primary human endothelial cells (HUVEC); actives raise or lower the signal. In a few lines: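 Primary human umbilical vein endothelial cells were dosed for 24 h. IL-8 was quantified by ELISA and fitted bidirectionally against DMSO. Cytotoxicity was assessed in parallel cultures by SRB staining at 560 nm.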

Read-out in assay [14]: Monokine induced gamma interferon (MIG), CXCL9 (gene 4283)
The assay can be described thus: BSK_3C_MIG: BioMAP Diversity Plus: 3C Assay for Monokine induced gamma interferon (MIG) Biomarker Activity (AID 2283021).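 As to AC50: MIG protein level measured by immunoassay in the treated endothelial cultures.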 Conditions: primary human endothelial cells (HUVEC); actives raise or lower the signal. In a few lines: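 HUVEC primary endothelial cultures dosed with chemical; MIG quantified by ELISA at 24 h. Data fitted bidirectionally against DMSO control, with parallel SRB total-protein staining for cytotoxicity.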

Assay [15] concerns the target human Retinoid X Receptor beta (RXRb), RXRB (gene 6257) (UniProt P28702). As to the kind of experiment: ATG_RXRb_TRANS: Attagene TRANS-FACTORIAL HepG2 Assay for human Retinoid X Receptor beta (RXRb) (AID 2283013; active = hit-call score of the fitted dose curve at least 0.9, where 1 is the maximum). In a few lines:
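HepG2 cells were transiently transfected with multiplexed GAL4-UAS reporters and a chimeric RXRb-Gal4 construct, then exposed for 24 h. Reporter mRNA was quantified by RT-PCR, FAM labeling, HpaI digestion and capillary electrophoresis; gain of signal was scored against DMSO.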

Assay [16] has as its target human Thyroid Receptor alpha (THRa1), THRA (gene 7067) (UniProt P10827). The assay can be described thus: ATG_THRa1_TRANS: Attagene TRANS-FACTORIAL HepG2 Assay for human Thyroid Receptor alpha (THRa1) (AID 2283014; active = hit-call score of the fitted dose curve at least 0.9, where 1 is the maximum). In a few lines: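 HepG2 cells transiently transfected with multiplexed GAL4-UAS reporter units for exogenous chimeric THRa1-Gal4; reporter mRNA measured 24 h after dosing by RT-PCR, 6-FAM labelling, HpaI digestion and capillary electrophoresis. Gain-of-signal fitted versus DMSO baseline.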

Assay [17] concerns the target human Peroxisome Proliferator-activated Receptor alpha (PPARa), PPARA (gene 5465) (UniProt Q07869). The assay can be described thus: ATG_PPARa_TRANS: Attagene TRANS-FACTORIAL HepG2 Assay for human Peroxisome Proliferator-activated Receptor alpha (PPARa) (AID 2283001; active = hit-call score of the fitted dose curve at least 0.9, where 1 is the maximum). In a few lines: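 Read-out is fluorescence of reporter cDNA fragments resolved by capillary electrophoresis after RT-PCR. Human HepG2 liver cells carried transfected PPARa-Gal4 chimera and GAL4-UAS reporter units, treated 24 h; activity scored as increase over DMSO.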

Assay [18] addresses Retinoic acid receptor alpha (Homo sapiens) (UniProt P10276). The assay can be described thus: ATG_RARa_TRANS: Attagene TRANS-FACTORIAL HepG2 Assay for human Retinoic Acid Receptor alpha (RARa) (AID 2283005; active = hit-call score of the fitted dose curve at least 0.9, where 1 is the maximum). In a few lines:
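Reporter transcripts, measured by RT-PCR with fluorescent labeling and capillary electrophoresis after 24 h dosing, reflect activity of an exogenous human RARa–GAL4 fusion in transiently transfected HepG2. Fitted for increase relative to DMSO.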

For assay [19], the target named is human RAR-related Orphan Receptor gamma (RORg), RORC (gene 6097) (UniProt P51449). The assay can be described thus: ATG_RORg_TRANS: Attagene TRANS-FACTORIAL HepG2 Assay for human RAR-related Orphan Receptor gamma (RORg) (AID 2283011; active = hit-call score of the fitted dose curve at least 0.9, where 1 is the maximum). In a few lines: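 Readout: reporter transcript induction (RT-PCR, fluorescent primer extension, capillary electrophoresis) after 24 h compound exposure of transiently transfected HepG2 cells carrying a RORg-Gal4 chimera and GAL4-UAS reporters; DMSO served as baseline, with increasing signal fitted.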
Sequence of human RAR-related Orphan Receptor gamma (RORg), RORC (gene 6097) (P51449 whole entry, looked up, the tested form may be a part): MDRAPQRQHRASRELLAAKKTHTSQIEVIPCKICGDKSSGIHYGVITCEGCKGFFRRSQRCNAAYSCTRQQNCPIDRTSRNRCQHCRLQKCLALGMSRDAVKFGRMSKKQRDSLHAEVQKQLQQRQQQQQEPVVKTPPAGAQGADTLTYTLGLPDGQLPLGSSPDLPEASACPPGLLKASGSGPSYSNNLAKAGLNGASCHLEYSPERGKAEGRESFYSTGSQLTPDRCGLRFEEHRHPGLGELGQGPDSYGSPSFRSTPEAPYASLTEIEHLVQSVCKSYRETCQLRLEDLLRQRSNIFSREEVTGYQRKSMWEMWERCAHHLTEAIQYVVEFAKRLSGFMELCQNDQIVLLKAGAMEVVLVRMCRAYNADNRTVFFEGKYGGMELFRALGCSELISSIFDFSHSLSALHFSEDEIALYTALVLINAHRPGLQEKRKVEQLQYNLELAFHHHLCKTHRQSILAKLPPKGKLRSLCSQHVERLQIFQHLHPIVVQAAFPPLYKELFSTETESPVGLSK

Sequence of Peroxisome proliferator-activated receptor gamma (Homo sapiens) (P37231 whole entry, looked up, the tested form may be a part): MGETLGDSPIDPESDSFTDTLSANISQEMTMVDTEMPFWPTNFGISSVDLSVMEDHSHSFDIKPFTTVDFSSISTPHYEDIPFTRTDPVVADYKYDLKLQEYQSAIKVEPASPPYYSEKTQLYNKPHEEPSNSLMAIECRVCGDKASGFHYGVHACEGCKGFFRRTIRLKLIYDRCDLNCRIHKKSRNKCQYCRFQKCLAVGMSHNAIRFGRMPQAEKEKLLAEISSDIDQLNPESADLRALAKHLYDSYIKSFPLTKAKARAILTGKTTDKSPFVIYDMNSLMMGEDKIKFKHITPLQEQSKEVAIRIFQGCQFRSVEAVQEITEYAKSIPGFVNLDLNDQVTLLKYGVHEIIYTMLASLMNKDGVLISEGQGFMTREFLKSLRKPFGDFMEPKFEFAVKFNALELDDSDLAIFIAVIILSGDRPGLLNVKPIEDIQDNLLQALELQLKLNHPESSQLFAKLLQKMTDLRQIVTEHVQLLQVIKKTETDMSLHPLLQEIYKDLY
Sequence of human Peroxisome Proliferator-activated Receptor delta (PPARd), PPARD (gene 5467) (Q03181 whole entry, looked up, the tested form may be a part): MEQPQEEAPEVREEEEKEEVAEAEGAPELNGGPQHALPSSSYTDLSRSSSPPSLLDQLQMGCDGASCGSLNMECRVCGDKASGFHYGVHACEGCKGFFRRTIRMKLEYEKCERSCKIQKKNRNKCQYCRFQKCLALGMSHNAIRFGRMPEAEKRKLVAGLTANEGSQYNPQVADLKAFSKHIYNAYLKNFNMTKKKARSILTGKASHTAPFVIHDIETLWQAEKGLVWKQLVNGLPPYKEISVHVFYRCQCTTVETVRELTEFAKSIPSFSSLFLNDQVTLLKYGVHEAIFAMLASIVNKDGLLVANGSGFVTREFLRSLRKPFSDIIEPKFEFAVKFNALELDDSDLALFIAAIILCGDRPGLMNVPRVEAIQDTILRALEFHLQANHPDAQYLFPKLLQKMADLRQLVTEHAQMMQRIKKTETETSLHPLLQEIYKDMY
Sequence of Retinoic acid receptor RXR-alpha (Homo sapiens) (P19793 whole entry, looked up, the tested form may be a part): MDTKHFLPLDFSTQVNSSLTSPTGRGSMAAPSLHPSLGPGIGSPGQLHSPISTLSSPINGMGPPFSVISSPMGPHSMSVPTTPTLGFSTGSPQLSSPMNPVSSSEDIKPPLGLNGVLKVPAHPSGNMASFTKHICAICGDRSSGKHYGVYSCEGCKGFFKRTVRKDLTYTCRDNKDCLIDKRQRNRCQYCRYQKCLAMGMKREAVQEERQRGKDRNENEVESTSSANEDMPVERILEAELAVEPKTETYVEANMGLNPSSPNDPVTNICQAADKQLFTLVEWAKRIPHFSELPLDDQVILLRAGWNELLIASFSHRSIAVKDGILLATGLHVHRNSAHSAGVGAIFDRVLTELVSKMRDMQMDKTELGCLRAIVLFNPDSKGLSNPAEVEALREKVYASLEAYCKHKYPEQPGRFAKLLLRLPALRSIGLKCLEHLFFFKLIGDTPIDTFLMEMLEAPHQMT
Sequence of human Retinoic Acid Receptor beta (RARb), RARB (gene 5915) (P10826 whole entry, looked up, the tested form may be a part): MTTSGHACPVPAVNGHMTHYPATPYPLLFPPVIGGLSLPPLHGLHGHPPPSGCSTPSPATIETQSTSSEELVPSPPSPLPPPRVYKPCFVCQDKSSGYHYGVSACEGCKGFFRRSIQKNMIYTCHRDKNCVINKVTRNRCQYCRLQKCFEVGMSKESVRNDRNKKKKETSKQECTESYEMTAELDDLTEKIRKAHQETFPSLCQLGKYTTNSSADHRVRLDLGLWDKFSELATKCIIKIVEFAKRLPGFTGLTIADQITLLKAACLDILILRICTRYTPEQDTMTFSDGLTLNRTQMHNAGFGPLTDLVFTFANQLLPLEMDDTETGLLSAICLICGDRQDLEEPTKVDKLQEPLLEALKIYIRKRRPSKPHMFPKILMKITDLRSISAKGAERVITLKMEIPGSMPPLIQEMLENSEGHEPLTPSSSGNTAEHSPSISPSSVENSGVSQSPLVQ
Sequence of E-selectin (Homo sapiens) (P16581 whole entry, looked up): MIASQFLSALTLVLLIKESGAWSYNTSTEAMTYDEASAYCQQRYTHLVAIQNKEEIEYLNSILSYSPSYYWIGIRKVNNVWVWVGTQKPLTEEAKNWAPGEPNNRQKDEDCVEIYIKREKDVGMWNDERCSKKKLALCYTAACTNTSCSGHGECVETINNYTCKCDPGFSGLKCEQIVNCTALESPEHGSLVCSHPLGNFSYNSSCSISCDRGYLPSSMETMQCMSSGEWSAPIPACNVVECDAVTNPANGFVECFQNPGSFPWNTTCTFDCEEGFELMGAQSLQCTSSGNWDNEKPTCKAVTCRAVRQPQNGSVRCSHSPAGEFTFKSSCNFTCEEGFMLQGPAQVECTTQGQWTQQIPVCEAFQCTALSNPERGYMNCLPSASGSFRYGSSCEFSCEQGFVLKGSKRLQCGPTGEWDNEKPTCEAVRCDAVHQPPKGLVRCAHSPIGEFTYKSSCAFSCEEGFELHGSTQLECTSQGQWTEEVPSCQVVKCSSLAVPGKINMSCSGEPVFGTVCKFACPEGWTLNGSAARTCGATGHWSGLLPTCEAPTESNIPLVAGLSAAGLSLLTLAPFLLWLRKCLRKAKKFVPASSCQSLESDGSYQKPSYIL
Sequence of human Retinoid X Receptor beta (RXRb), RXRB (gene 6257) (P28702 whole entry, looked up, the tested form may be a part): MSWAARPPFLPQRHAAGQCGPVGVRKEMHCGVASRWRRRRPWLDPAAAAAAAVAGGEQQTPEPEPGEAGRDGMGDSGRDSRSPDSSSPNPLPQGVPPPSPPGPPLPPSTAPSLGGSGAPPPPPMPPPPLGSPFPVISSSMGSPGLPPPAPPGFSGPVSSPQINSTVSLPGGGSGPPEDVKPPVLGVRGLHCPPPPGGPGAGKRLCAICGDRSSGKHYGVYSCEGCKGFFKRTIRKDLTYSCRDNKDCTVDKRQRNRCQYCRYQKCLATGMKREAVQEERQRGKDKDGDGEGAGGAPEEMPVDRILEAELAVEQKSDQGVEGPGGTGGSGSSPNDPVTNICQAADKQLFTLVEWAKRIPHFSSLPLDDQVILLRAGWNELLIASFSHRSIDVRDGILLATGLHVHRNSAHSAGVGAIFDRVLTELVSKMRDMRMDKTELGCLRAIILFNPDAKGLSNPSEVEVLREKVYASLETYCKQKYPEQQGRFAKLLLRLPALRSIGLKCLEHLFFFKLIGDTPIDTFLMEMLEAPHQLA
Sequence of Retinoic acid receptor alpha (Homo sapiens) (P10276 whole entry, looked up, the tested form may be a part): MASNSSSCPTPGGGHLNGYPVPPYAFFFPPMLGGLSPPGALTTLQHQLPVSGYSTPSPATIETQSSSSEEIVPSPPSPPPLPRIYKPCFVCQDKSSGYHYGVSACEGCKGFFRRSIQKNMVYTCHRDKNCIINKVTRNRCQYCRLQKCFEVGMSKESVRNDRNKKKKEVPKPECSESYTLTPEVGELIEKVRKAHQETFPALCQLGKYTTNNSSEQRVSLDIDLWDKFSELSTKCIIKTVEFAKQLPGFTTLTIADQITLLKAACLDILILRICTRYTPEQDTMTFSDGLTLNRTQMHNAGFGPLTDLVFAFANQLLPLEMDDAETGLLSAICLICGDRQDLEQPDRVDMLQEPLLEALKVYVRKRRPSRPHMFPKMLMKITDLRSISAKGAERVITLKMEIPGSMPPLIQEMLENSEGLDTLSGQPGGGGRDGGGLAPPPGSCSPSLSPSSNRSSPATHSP
Sequence of human Thyroid Receptor alpha (THRa1), THRA (gene 7067) (P10827 whole entry, looked up, the tested form may be a part): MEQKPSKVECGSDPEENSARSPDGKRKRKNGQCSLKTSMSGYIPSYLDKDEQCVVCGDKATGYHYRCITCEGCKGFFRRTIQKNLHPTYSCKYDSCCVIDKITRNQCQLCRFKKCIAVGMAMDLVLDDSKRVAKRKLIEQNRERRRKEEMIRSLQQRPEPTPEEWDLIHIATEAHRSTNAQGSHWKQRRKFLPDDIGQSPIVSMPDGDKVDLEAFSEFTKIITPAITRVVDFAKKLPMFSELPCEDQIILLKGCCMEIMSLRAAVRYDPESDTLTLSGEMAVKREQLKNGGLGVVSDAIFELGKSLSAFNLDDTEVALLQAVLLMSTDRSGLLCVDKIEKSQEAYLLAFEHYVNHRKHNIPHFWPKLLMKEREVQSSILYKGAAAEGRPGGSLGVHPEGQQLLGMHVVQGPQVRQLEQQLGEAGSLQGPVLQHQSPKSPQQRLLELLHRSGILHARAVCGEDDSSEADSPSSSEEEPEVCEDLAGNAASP

As for `Cc1cc(CCN2CCN(c3nsc4ccccc34)CC2)cc2c1NC(=O)CC2(C)C`, the compound was classed as inactive in [1], in assay [3], in assay [6] and in [7]. Also, the AC50 (commonly the concentration giving half of the maximal activity seen) in [2] is 38.3 µM (active); in assay [4], 18.6 µM (active); in assay [5], 3.26 µM (active); in assay [8] it was 30.9 µM (active); in assay [9], 30.5 µM (active); in assay [10] it was 30.7 µM (active). In addition, the AC50 in assay [11] was 8.35 µM (active); in [12], 10.9 µM (active); in [13] it was 33.1 µM (active); in assay [14], 35.8 µM (active).
As for `CCCCCCCCCCCCN1CCCC1=O`, the call in [1], in assay [5], in [7], in assay [15] and in assay [16] was inactive. Also, the AC50 in assay [2] is 31 µM (active); in assay [4], 30.6 µM (active); in assay [8], 31.8 µM (active); in assay [9], 33.2 µM (active); in [10], 32.7 µM (active); in [11] it was 27.8 µM (active). Besides, the figures for the AC50 in assay [12], in assay [13] and in [14] were 30.2 µM (active), 29.4 µM (active) and 36.7 µM (active), respectively.
For `CN(C)C=O`, the result in assay [17], in assay [2], in assay [3], in assay [18], in [4] and in [5] was inactive. Besides, the outcome in assay [19], in assay [8], in [9], in assay [10], in assay [11] and in assay [12] was inactive. In addition, the outcome in [13] and in assay [14] was inactive. Moreover, the half-maximal activity concentration (AC50) in assay [7] was 4.99 µM (active); in assay [15] it was 740 nM (active).
Regarding `N#C[C@@H]1CC(F)(F)CN1C(=O)CNC1CC2CCC(C1)N2c1ncccn1` (some centres not stated), the outcome in assay [2], in assay [3], in assay [4], in assay [19], in assay [7] and in assay [15] was inactive. The outcome in assay [8], in assay [9], in assay [11] and in assay [14] was inactive. In addition, the AC50 in [10] was 4.85 µM (active); in [12], 2.58 µM (active); in assay [13], 7.55 µM (active).
Consider `CCCOc1sc(C(=O)N2CCC(c3cc(CN)ccc3F)CC2)c(C)c1Br`, for which the compound was called inactive in assay [1], in assay [6], in assay [19], in assay [7] and in assay [15]. Further, the concentration at half-maximal activity (AC50) was 10.6 µM (active) in [2]; 4.84 µM (active) in assay [4]; 6.67 µM (active) in [5]; 11.1 µM (active) in assay [8]; 5.86 µM (active) in assay [9]; 7.57 µM (active) in assay [10]. Further, the AC50 in assay [11] is 9.52 µM (active); in assay [12], 7.77 µM (active); in assay [13], 8.8 µM (active); in [14], 11.1 µM (active).
For the compound `CCc1nn(C2CCCCC2)c2cc(C3(C#N)CCC(C(=O)O)CC3)ccc12` (configuration not stated), the outcome in assay [1], in assay [2], in assay [3], in assay [18], in [7] and in [15] was inactive. Moreover, the result in [9], in assay [11] and in assay [14] was inactive. In addition, the concentration at half-maximal activity (AC50) was 6.36 µM (active) in assay [4]; 1.44 µM (active) in assay [5]; 9.4 µM (active) in [8]; 10.6 µM (active) in assay [10]; 20 µM (active) in [12]; 7 µM (active) in assay [13].
